Composite z-score and z-score data for five compounds are collected here from PubChem BioAssay.

Activity calls are given as the source filed them.

Assay [1] can be described thus: small molecules captured by biotinylated probe aFSTL3 – biochemical, small-molecule microarray, fluorescence 635/667, stem cell growth factor project, primary screen (AID 1064).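 Also: measures binding of the biotinylated anti-FSTL3 antibody to printed compounds.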 To be noted: higher = more signal.
The nature of assay [2]: binders from COS7 lysate, DM2A8 probe, primary screen, torsin A project, cell lysate, small-molecule microarray, fluorescence 635/667 (AID 1065). To be noted: higher = more signal, COS7 lysate expressing mutant human TOR1A.
Assay [3] in a line: small molecules captured by biotinylated probe aFGF2 – biochemical, small-molecule microarray, fluorescence 635/667, stem cell growth factor project, primary screen (AID 1067).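 Also: measures binding of biotinylated aFGF2 protein to printed compounds on slides; z-score merges feature fluorescence and signal-to-noise across triplicate slides.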 To be noted: higher = more signal.
The nature of assay [4]: small molecules captured by biotinylated probe aFGF10 – biochemical, small-molecule microarray, fluorescence 635/667, stem cell growth factor project, primary screen (AID 1071).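 Also: score merges 667 nm spot intensity and signal to noise from triplicate slides.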 The settings on record: higher = more signal.
Assay [5] concerns the target Neurogenic locus notch homolog protein 2 (Homo sapiens) (UniProt Q04721). The assay can be described thus: small molecules binding Notch2 protein – biochemical, small-molecule microarray, 635 nm fluorescence, stem cell growth factors, primary screen (AID 1073). To be noted: higher = more signal.
In assay [6] the target is Pro-neuregulin-1, membrane-bound isoform (Homo sapiens) (UniProt Q02297). Nature of the assay: small molecules binding neuregulin-1 protein – biochemical, small-molecule microarray, fluorescence 635/667, psychiatric disease protein project, primary screen (AID 1075).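 Also: score combines 667 nm spot fluorescence with signal to noise.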 The settings on record: NRG1 binding, 635 nm fluorescence, higher = more signal.
Assay [7] concerns Neuregulin-1 EGF-like domain. Nature of the assay: small molecules binding NRG1 EGF domain – biochemical, small-molecule microarray, 635 nm fluorescence, primary screen (AID 1081).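 Also: binding of the protein to compounds printed on small-molecule microarray slides.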 The settings on record: higher = more signal.
Assay [8] can be described thus: FRG1 expression reporter modulators in myotubes – cell-based, C2C12 myotubes, firefly/Renilla luciferase, luminescence, FRG1 inhibition for FSHD, primary screen (AID 1084). To be noted: FRG1 promoter luciferase, higher = more signal, called active from +8 up or from −8 down.
The nature of assay [9]: small molecules captured by biotinylated probe aFST – biochemical, small-molecule microarray, fluorescence 635/667, stem cell growth factor project, primary screen (AID 1086).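 Also: score merges 667 nm fluorescence with signal-to-noise of each printed compound spot.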 To be noted: higher = more signal.
Assay [10] in a line: binders of probe aHhip on microarray, primary screen, stem cell growth factor project, biochemical, small-molecule microarray, fluorescence 635/667 (AID 1087).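 Also: score merges spot fluorescence at 667nm with spot signal to noise ratio.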 The settings on record: higher = more signal.
Assay [11] relates to PRMT1 (protein arginine N-methyltransferase 1). Nature of the assay: small molecules binding arginine methyltransferase PRMT1 – biochemical, small-molecule microarray, 635 nm fluorescence, primary screen (AID 1088).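 Also: binding of Prmt1 protein to compounds spotted on small-molecule microarray slides.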 The settings on record: higher = more signal.
The nature of assay [12]: growth effects on S. cerevisiae YJM789 – YJM789 clinical isolate, OD600, 24 h, basal, primary screen (AID 1089).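 Also: growth of clinical yeast isolate S. cerevisiae YJM 789 seeded 1000 cells per well; test concentration not given here.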 The settings on record: higher = more signal, called active from +8 up or from −8 down.
The nature of assay [13]: S. pombe growth modifiers, basal conditions – strain 972, OD600, 24 h, no modulator, primary screen (AID 1090).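 Also: basal condition with compound alone and no growth modifier present; test concentration not given here.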 The settings on record: S. pombe 972 growth, higher = more signal, called active from +8 up or from −8 down.
Assay [14] is described as follows: budding yeast growth modifiers under rapamycin – strain BY4716, OD600, 96 h, primary screen (AID 1091). Also: test concentration not given here. The settings on record: S. cerevisiae BY4716 + rapamycin, higher = more signal, called active from +8 up or from −8 down.
In assay [15] the target is Torsin-1A-interacting protein 2 (Homo sapiens) (UniProt Q8NFQ8). The assay can be described thus: small molecules binding lysate-expressed LULL1 – cell lysate, human LULL1 lysate, 635/667 nm fluorescence, primary screen (AID 1092).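 Also: probe is lysate of COS7 cells overexpressing human LULL1; score merges per-feature 667 nm fluorescence with signal-to-noise.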 To be noted: small-molecule microarray, hLULL1 lysate binding, 635 nm fluorescence; higher = more signal.
A short description of assay [16]: optical density change of DRC41 E. coli – strain DRC41, OD650, 24 h, E. coli filamentation project, primary screen (AID 1093).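 Also: MC1000 strain lacking acrAB efflux and sulA so SOS filamentation is blocked; test concentration not given here.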 To be noted: E. coli DRC41 growth, higher = more signal, called active from +8 up or from −8 down.
Assay [17] is described as follows: probe aLefty2 binding to arrayed compounds – biochemical, biotinylated probe, 635/667 nm fluorescence, primary screen (AID 1094).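 Also: score merges spot fluorescence near 667 nm with spot signal-to-noise ratio.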 The settings on record: small-molecule microarray, higher = more signal.
The subject of assay [18] is Noggin (protein binding on small-molecule microarray). The assay can be described thus: small molecules binding Noggin protein – biochemical, 635/667 nm fluorescence, primary screen (AID 1095).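 Also: score merges 667 nm feature fluorescence with signal to noise over triplicate slides.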 The settings on record: 635 nm fluorescence, higher = more signal.
Assay [19] concerns the target Neurogenic locus notch homolog protein 3 (Homo sapiens) (UniProt Q9UM47). Nature of the assay: small molecules binding NOTCH3 protein – biochemical, 635/667 nm fluorescence, primary screen (AID 1096). To be noted: small-molecule microarray, 635 nm fluorescence, higher = more signal.
The nature of assay [20]: probe aEGFR binding to arrayed compounds – biochemical, biotinylated probe, 635/667 nm fluorescence, primary screen (AID 1097).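 Also: probe is a biotinylated anti-EGFR antibody binding compounds printed on slides; score combines fluorescence near 667 nm and signal to noise of each spot.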 The settings on record: small-molecule microarray, higher = more signal.

Chain of Neurogenic locus notch homolog protein 2 (Homo sapiens) (Q04721 whole entry, looked up, canonical isoform): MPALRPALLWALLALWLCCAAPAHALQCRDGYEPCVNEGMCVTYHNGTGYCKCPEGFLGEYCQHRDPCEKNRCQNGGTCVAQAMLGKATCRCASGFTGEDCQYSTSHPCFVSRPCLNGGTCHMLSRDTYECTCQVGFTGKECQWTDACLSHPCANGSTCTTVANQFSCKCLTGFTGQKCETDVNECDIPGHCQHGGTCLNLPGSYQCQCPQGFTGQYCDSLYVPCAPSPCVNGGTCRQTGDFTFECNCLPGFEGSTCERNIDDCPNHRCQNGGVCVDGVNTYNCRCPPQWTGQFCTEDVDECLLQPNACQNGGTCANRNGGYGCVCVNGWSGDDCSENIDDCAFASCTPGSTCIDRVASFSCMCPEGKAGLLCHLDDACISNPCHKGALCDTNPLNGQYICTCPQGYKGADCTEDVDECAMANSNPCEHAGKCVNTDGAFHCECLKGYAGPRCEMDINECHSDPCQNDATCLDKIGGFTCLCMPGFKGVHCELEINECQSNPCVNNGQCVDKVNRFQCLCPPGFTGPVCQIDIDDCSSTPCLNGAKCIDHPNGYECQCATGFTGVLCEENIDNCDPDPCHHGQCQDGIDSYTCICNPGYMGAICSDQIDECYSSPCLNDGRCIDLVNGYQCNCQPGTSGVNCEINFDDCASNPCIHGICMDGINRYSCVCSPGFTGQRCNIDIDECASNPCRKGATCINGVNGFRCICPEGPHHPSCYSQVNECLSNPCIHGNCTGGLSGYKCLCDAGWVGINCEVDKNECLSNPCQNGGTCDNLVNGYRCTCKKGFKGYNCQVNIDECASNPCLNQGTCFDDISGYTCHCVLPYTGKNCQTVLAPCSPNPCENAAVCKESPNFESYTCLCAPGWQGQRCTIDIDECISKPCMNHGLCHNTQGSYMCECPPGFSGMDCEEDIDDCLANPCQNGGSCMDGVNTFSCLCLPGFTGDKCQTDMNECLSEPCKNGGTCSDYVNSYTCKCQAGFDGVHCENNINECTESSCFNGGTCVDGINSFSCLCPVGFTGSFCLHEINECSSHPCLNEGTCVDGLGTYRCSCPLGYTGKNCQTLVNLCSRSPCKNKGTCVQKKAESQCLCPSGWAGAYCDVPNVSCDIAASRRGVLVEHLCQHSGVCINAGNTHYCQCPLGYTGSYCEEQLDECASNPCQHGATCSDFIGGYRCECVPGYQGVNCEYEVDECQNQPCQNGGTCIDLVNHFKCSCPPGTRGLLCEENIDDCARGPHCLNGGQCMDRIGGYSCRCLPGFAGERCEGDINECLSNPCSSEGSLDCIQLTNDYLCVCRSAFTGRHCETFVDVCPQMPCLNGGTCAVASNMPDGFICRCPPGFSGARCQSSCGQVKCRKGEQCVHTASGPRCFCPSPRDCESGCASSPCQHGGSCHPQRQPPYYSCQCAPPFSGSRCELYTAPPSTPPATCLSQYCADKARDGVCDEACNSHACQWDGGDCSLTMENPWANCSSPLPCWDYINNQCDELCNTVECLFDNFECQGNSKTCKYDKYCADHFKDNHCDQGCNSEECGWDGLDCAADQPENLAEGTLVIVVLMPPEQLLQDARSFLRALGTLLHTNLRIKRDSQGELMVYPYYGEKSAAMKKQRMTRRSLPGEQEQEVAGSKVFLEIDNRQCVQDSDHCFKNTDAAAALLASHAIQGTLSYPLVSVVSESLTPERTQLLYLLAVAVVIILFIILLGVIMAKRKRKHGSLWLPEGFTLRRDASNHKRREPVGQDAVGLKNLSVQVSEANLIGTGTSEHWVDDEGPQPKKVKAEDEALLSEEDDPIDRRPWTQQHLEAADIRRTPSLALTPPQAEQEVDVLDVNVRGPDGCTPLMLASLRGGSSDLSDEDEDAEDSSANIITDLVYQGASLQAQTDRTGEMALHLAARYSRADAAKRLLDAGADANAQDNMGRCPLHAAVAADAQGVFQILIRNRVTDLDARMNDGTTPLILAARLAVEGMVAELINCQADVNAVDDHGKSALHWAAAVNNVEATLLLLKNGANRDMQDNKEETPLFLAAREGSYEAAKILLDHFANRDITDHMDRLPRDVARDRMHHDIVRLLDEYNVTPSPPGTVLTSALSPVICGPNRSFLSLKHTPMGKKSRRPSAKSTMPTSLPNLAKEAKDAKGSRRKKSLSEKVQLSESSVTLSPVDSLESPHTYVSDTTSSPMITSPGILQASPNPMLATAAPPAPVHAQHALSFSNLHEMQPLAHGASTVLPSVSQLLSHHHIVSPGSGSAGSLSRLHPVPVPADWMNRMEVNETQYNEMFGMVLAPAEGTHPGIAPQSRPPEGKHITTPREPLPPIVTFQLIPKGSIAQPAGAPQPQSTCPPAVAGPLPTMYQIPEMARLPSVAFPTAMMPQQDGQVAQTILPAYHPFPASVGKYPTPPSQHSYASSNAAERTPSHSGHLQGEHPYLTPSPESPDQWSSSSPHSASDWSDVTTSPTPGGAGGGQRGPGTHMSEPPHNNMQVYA
Chain of Neurogenic locus notch homolog protein 3 (Homo sapiens) (Q9UM47 whole entry, looked up): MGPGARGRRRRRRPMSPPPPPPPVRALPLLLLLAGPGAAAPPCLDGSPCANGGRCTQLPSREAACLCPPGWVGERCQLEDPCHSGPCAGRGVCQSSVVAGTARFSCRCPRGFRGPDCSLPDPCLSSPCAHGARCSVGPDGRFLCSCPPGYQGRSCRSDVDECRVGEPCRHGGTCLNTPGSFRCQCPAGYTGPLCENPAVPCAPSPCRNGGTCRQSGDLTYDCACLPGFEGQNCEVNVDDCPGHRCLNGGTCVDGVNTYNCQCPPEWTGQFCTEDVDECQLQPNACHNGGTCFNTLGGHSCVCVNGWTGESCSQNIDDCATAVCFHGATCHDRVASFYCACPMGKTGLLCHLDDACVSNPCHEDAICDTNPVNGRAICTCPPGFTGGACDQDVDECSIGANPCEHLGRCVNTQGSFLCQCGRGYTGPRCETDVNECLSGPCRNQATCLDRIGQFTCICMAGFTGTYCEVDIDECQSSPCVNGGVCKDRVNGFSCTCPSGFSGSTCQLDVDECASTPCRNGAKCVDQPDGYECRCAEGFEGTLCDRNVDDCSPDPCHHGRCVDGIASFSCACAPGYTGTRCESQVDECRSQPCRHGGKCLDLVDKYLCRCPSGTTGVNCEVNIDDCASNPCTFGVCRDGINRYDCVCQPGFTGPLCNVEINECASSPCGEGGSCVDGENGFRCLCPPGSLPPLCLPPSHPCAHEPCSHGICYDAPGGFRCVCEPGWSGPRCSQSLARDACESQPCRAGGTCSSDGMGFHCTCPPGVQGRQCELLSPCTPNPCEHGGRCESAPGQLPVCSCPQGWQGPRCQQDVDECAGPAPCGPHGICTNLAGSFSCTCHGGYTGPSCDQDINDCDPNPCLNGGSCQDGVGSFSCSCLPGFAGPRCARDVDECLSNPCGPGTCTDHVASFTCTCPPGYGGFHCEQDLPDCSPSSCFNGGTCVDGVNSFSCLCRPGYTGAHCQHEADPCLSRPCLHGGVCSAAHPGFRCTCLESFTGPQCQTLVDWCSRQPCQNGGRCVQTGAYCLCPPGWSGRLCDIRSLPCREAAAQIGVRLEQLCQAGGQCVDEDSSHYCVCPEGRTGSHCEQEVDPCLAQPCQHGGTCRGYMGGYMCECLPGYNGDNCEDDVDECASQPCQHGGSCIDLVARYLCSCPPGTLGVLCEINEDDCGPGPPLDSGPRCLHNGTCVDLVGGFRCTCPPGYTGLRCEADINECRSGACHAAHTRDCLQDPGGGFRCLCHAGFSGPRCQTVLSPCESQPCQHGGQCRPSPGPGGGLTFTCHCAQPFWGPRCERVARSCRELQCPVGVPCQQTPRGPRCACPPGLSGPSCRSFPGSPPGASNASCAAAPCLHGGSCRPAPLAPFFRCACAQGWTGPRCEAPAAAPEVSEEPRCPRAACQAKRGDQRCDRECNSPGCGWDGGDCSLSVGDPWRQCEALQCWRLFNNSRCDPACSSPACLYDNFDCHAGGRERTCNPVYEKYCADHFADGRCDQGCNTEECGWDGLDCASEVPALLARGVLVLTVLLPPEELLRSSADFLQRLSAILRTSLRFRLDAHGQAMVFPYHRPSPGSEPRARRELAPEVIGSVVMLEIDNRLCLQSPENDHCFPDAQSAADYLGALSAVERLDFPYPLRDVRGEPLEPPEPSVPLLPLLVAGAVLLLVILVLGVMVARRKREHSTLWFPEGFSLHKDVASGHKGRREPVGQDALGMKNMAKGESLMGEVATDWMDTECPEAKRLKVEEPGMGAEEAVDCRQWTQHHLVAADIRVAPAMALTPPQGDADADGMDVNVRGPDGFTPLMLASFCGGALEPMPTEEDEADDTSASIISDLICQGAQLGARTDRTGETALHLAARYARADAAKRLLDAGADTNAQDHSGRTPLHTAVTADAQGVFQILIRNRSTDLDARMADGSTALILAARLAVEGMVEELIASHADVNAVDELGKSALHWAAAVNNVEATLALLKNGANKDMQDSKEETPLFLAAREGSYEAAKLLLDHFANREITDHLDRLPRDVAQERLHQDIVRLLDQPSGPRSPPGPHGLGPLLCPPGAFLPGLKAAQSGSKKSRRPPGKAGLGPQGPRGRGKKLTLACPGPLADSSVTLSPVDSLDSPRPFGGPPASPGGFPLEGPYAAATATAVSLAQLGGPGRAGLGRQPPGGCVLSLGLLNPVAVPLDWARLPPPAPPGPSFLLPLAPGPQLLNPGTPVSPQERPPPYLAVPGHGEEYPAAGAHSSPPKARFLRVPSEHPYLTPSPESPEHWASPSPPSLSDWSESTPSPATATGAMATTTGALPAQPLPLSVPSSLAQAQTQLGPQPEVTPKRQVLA

For `COCCCNC(=O)[C@@]1(Sc2ccc(C)cc2)CC(=O)N(C2CCCCC2)[C@@H]1c1ccc(CO)cc1I`, the composite z-score is -0.364 in [1]; 0.657 in assay [2]; 0.0442 in assay [3]; 0.655 in assay [4]; 1.02 in assay [5]; 1.56 in [6]. Further, the composite z-score in assay [7] is 1.26; in assay [9] it was 0.505; in assay [10] it was 0.176; in [11], 1.54; in [15], 2.81; in assay [17], -0.0333. In addition, the composite z-score in assay [18] amounted to 0.451; in [19] it was 1.04; in assay [20] it was 0.0944. For the same compound, the z-score is -3.63 (inactive) in assay [8]; -1.9 (inactive) in assay [12]; -0.128 (inactive) in assay [13]; 0.0267 (inactive) in assay [14]; 0.331 (inactive) in [16].

In the case of `CCCCC(=C=CC[C@@H](O)c1cccc(OCCO)c1)CCO`, the composite z-score in assay [1] is -0.219; in [2] it was -0.555; in assay [3], -0.057; in [4] it was 0.601; in assay [5], -0.277; in assay [6], -0.0951. The composite z-score in assay [7] is 0.345; in assay [9], 0.0204; in [10], -0.128; in assay [11], 0.468; in assay [15], 0.111; in assay [17] it was -0.179. The composite z-score was -0.0301 in assay [18], 0.098 in [19] and -0.152 in [20]. Moreover, the z-score was -0.225 (inactive) in [8]; 0.633 (inactive) in assay [12]; 0.111 (inactive) in [13]; -0.238 (inactive) in assay [14]; 0.863 (inactive) in [16].

As to `[N-]=[N+]=NCc1ccccc1C[C@]1(C(=O)N2CCCCC2)N=C(c2ccc(OCCCO)cc2)O[C@H]1c1ccccc1`, the composite z-score in [1] was 0.393; in assay [2], 0.449; in assay [3] it was -0.0165; in assay [4], 0.39; in [5], 1.07; in [6] it was 0.618. The composite z-score in assay [7] stood at 0.849; in [9], 0.485; in assay [10], 0.0722; in [11], 0.762; in assay [15], 2.46; in [17], 0.124. The composite z-score in assay [18] was 0.0914; in [19] it was 0.344; in assay [20], -0.125. Moreover, the z-score in assay [8] was -4.27 (inactive); in assay [12], 0.202 (inactive); in [13], -1.1 (inactive); in assay [14] it was 22.5 (active); in assay [16], 1.31 (inactive).

Turning to `COc1cc(OC)c(C(O)C2C=CC3C(=O)N(c4ccccc4)C(=O)C3N2Nc2ccccc2F)cc1Br` (stereo not given), the composite z-score in [1] turned out to be 0.0776; in assay [2], 0.948; in assay [3] it was 0.0619; in assay [4], 0.61; in assay [5], 1.44; in [6], 1.74. Also, the composite z-score in assay [7] was 1.25; in assay [9], 1.53; in assay [10] it was -0.0088; in assay [11] it was 1.58; in [15] it was 3.44; in [17] it was 0.0235. The figures for the composite z-score in assay [18], in assay [19] and in assay [20] were 0.662, 1.03 and -0.0531, respectively. The z-score is 0.0172 (inactive) in [8]; 0.0228 (inactive) in assay [12]; 1.77 (inactive) in assay [13]; 0.511 (inactive) in [14]; -1.36 (inactive) in assay [16].

As for `COCCCN1C(=O)[C@@]2(Cc3ccccc31)c1ccccc1C(=O)N(Cc1ccccc1OC)[C@H]2c1ccc(CO)cc1`, the composite z-score in assay [1] is 0.303; in assay [2] it was -0.457; in assay [3] it was -0.122; in assay [4], -0.279; in assay [5], -0.228; in assay [6], 0.731. The composite z-score is -0.944 in assay [7]; 0.023 in [9]; -0.181 in assay [10]; 0.727 in [11]; 1.04 in assay [15]; 0.0224 in [17]. In addition, the values for the composite z-score in assay [18], in assay [19] and in [20] were -0.913, -0.274 and -0.108, respectively. Besides, the z-score is -0.193 (inactive) in assay [8]; -1.14 (inactive) in assay [12]; -0.2 (inactive) in assay [13]; -1.33 (inactive) in [14]; 0.258 (inactive) in assay [16].
